From PubChem
A selection: hits, their analogues and other compounds. The true share with any hit is near 12%.
BAZ2B inh: blocks human BAZ2B | Q9UIF8 | AlphaScreen BAZ2B-H3K14Ac peptide displacement | Potency, µM (top dose mostly 114 µM), for inactives: top-dose activity change, negative = inhibition, usual class: inhibitors | 4.4% of 360,000 active | AID 504333; also: potency is read from the fitted curve at half-maximal effect; % is scaled to controls: 0 for no effect and ±100 for the full control effect; nearly all actives have a fitted effect of over 60% in size
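AlphaScreen displacement of biotin-H3(5-23)K14Ac peptide (50 nM final) from BAZ2B (50 nM final) in PBS pH 7.4, 0.01% Tween-20; complex preformed 30 min RT, then compounds (top 110 uM) 30 min RT, beads 20 min dark.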
PLK1 PBD block: inhibitors of human PLK1 polo-box domain binding | Potency, µM, for the others: max response, negative = inhibition, most hits filed as inhibitors | 2.8% of 360,000 active | Plk1 PBD binding of FITC phosphopeptide, fluorescence polarization; also: potency is read from the fitted curve at half-maximal effect; series mostly up to about 57 µM; % is scaled to controls: 0 for no effect and ±100 for the full control effect; nearly all actives have a fitted effect of over 65% in size
HP1b binding inh: inhibitors of HP1-beta chromodomain binding to methylated histone tails; P83916; AlphaScreen HP1-beta / biotin-H3K9me3 peptide binding; Potency, µM (series often up to 114 µM), for inactives: at the highest dose activity change, negative = inhibition, most hits filed as inhibitors; 0.56% of 390,000 active; AID 540317; also: potency is read from the fitted curve at half-maximal effect; nearly all actives have a fitted effect of over 70% in size
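AlphaScreen: HP1-beta (50 nM) preformed 30 min with biotin-H3(1-18)K9me3 peptide (50 nM) in PBS pH 7.4, 0.01% Tween-20. Compound added for 30 min at RT, then streptavidin donor/nickel chelate acceptor beads (10 ug/mL) for 30 min.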
PI5P4Ka inh: inhibitors of human PI5P4K alpha | PI5P4Kalpha enzyme, ADP-Glo luminescence, 60 min; stronger effect = lower value | P48426 | 1.2% of 330,000 active | max response, %; active = max response of -50% or lower; inconclusive = between -30% and -50%; inactive = -30% or higher; also: value at the top dose of about 77 µM; % is scaled to controls: 0 for no effect and ±100 for the full control effect
Target sequence (P48426 whole entry, looked up): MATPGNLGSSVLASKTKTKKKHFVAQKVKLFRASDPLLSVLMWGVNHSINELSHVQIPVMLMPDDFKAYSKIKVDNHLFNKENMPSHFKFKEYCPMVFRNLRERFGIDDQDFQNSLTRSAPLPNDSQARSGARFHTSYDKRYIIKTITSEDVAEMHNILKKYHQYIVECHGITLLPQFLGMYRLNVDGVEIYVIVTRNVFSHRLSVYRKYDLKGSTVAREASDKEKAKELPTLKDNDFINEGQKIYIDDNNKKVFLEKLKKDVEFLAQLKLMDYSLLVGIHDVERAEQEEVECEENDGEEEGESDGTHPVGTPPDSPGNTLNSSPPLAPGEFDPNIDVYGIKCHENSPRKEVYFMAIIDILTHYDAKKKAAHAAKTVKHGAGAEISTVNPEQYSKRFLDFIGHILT
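Human PI5P4Kalpha with substrate in 0.038 M HEPES pH 7.4, 0.28 mM EGTA, 0.1% CHAPS, 5% DMSO; reaction started with 5 microM ATP (final), 60 min at room temperature. ADP formed read by ADP-Glo luminescence.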
G9a block: inhibitors of human histone lysine methyltransferase G9a. Q96KQ7. G9a H3K9 monomethylation, AlphaScreen, 2 h. Potency, µM (doses to about 102 µM), without a hit: at the top dose activity, negative = inhibition, hits mostly inhibitors. 8.8% of 350,000 active. AID 504332; also: potency is read from the fitted curve at half-maximal effect; % is scaled to controls: 0 for no effect and ±100 for the full control effect; nearly all actives have a fitted effect of over 75% in size
Target sequence (Q96KQ7 913-1193 limits assumed): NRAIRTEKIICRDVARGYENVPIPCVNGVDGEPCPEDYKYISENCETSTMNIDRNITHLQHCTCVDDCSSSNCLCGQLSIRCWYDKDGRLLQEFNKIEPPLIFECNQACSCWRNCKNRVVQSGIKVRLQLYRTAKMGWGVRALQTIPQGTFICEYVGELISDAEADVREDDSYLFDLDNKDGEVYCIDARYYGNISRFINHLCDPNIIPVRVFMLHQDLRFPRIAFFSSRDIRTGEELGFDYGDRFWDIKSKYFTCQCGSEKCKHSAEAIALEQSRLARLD
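Methyltransferase reactions run at room temperature for 2 h (20 nM enzyme, 500 nM biotin-H3K9 peptide, 20 uM SAM) after a 15 min compound preincubation; product detected by AlphaScreen beads and anti-H3K9me1 antibody.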
JMJD2A Tudor: blocks the human JMJD2A Tudor domain. 4.4% of 390,000 active. Potency, µM (titrated, usually from 114 µM), for inactives: top-dose activity change, negative = inhibition, most hits filed as inhibitors. O75164. AlphaScreen JMJD2A-Tudor / H3K4me3 peptide binding; also: potency is read from the fitted curve at half-maximal effect; % is scaled to controls: 0 for no effect and ±100 for the full control effect; nearly all actives have a fitted effect of over 50% in size
Active calls of the source: *; [ ] = another dose, or the depositor's remark. Unless noted, calls follow the shape of the dose curve; as a rule, active = well fitted curve in the direction sought with a large enough effect; inconclusive = small, poorly fitted or top-dose-only effect, or another doubt; inactive = no such curve, though single readings can be large; an effect the other way counts as inactive or inconclusive.

CCOC(=O)c1ccc(NC(=O)c2ccccc2[N+](=O)[O-])cc1 was read as BAZ2B inh -21%, PLK1 PBD block 30µM*, HP1b binding inh inconclusive, PI5P4Ka inh -8, G9a block -40%[59 µM] and JMJD2A Tudor -32%[57.1 µM].
For CC(=O)Nc1ccc(C(=O)CSc2nnc(-c3ccccc3F)n2CCc2ccccc2)cc1 the results were PLK1 PBD block -6%, HP1b binding inh 2%[57 µM], PI5P4Ka inh -13 and JMJD2A Tudor -32%.
Screening CC(C(=O)NCc1ccccc1Cl)n1cc([N+](=O)[O-])cn1 (stereo not drawn) returned BAZ2B inh 0%, PLK1 PBD block -1%, HP1b binding inh 3%, PI5P4Ka inh -10 and JMJD2A Tudor 3%.
Screening CC(C)C(c1nnnn1Cc1cccs1)N1CCN(C(=O)c2ccco2)CC1 (stereo not drawn) returned BAZ2B inh -8%, PLK1 PBD block 19µM*, HP1b binding inh -16%, PI5P4Ka inh -14 and JMJD2A Tudor inconclusive.
CCCNC(=O)Nc1ccc(NC(C)=O)cc1 was read as BAZ2B inh -18%, PLK1 PBD block 11µM*, HP1b binding inh 1%, PI5P4Ka inh -6, G9a block -22% and JMJD2A Tudor inconclusive.
`O=C(O)c1cccc([N+](=O)[O-])c1C(=O)Nc1nc2ccccc2s1` gave BAZ2B inh -14%, PLK1 PBD block -3%, HP1b binding inh 12%, PI5P4Ka inh 2, G9a block 79µM* and JMJD2A Tudor 3%.
`COc1ccc(C2c3c(n(C)c4ccccc34)C(=O)N2CC(=O)Nc2ccc(C)c(Cl)c2)cc1` (stereo not drawn) gave BAZ2B inh 0%, HP1b binding inh 14%, G9a block 12%[59 µM] and JMJD2A Tudor -36%.
Screening O=C(c1ccc([N+](=O)[O-])cc1)N1CCN(c2ccc(Nc3ccccc3)nn2)CC1 returned BAZ2B inh -22%, HP1b binding inh 32%, G9a block -1%[59 µM] and JMJD2A Tudor -16%.
Cc1nn(C)c(-c2n[nH]c(=S)n2Cc2ccco2)c1Cl was read as BAZ2B inh -11%, PLK1 PBD block -4%, HP1b binding inh 11%, PI5P4Ka inh -6, G9a block 6.3µM* and JMJD2A Tudor 22µM*.
For COC(=O)c1cc(COc2ccc3oc(C)c(C(=O)OC)c3c2)c(C)o1 the results were BAZ2B inh 3%, PLK1 PBD block -8%, HP1b binding inh 39%, G9a block 9%[12.7 µM] and JMJD2A Tudor -1%.
S=c1nc2[nH]c3ccccc3c2n[nH]1 was read as PLK1 PBD block 3.8µM*, HP1b binding inh -6%, PI5P4Ka inh -50* and JMJD2A Tudor -21%.
For CCOc1ccccc1C(=O)Nc1nn[nH]n1 the results were BAZ2B inh 50µM*, PLK1 PBD block -16%, HP1b binding inh inconclusive, PI5P4Ka inh -3, G9a block 25µM* and JMJD2A Tudor 56µM*.
For C=C1CCN(c2ccc(C(=O)NCc3ccccc3)cc2[N+](=O)[O-])CC1 the results were BAZ2B inh inconclusive, PLK1 PBD block 3%, HP1b binding inh -6%, PI5P4Ka inh -10, G9a block 22µM* and JMJD2A Tudor inconclusive.
Screening COc1ccc(NC2=C(c3ccc(OC)cc3)C(=O)c3ccccc32)cc1 returned BAZ2B inh -29%, PLK1 PBD block 1%, HP1b binding inh -3%, PI5P4Ka inh -7, G9a block -10%[59 µM] and JMJD2A Tudor -23%.
CCOC(=O)CNc1ncnc2c1nnn2C was read as BAZ2B inh 2%, HP1b binding inh 15%, G9a block 1%[59 µM] and JMJD2A Tudor 9%.
For O=C1c2ccccc2C(=O)c2c1ccc(O)c2O the results were PLK1 PBD block inconclusive, HP1b binding inh 7.1µM*, PI5P4Ka inh -74*, G9a block -33%[2.33 µM] and JMJD2A Tudor 50µM*.
O=[N+]([O-])c1ccc(S(=O)(=O)N2CCn3cccc3C2c2ccc(Br)cc2)cc1 (stereo not drawn) was read as BAZ2B inh inconclusive, HP1b binding inh -18%, G9a block 7.9µM* and JMJD2A Tudor inconclusive.
Screening COc1ccc(NC(=O)c2c(NC(=O)CNCC(C)C)sc3c2CCC3)c(OC)c1 returned BAZ2B inh 1%, PLK1 PBD block -20%, HP1b binding inh 20%, PI5P4Ka inh 5 and JMJD2A Tudor -14%.
For O=C(c1ccc2c(c1)OCCO2)N(Cc1cccnc1)c1nc2ccc(F)cc2s1 the results were BAZ2B inh 3%, HP1b binding inh 27%[57 µM], G9a block inconclusive and JMJD2A Tudor -12%.
`Cc1nc(-c2ccccn2)nc(SCC(=O)N2CCOCC2)c1Cl` gave BAZ2B inh 5%, PLK1 PBD block 24µM*, HP1b binding inh 2%, PI5P4Ka inh -1, G9a block 20µM* and JMJD2A Tudor -15%.
`O=C(O)c1cncc(Br)c1` gave BAZ2B inh -1%, PLK1 PBD block -1%, HP1b binding inh 31%, PI5P4Ka inh 2, G9a block inconclusive and JMJD2A Tudor 1%.
`Cc1cc(NC(=O)c2ccc(NC(=O)C3CCCO3)cc2)ccc1Br` (stereo not drawn) gave BAZ2B inh -2%, PLK1 PBD block 0%, HP1b binding inh 57%, PI5P4Ka inh 1, G9a block 3% and JMJD2A Tudor 11%.
Screening C[C@@H](NC(=O)c1nc[nH]c1C(=O)NCc1ccc(CNC(=O)OC(C)(C)C)cc1)c1ccccc1 returned BAZ2B inh 12%, PLK1 PBD block -3%, HP1b binding inh 21%, PI5P4Ka inh 2, G9a block -3%[0.501 µM] and JMJD2A Tudor -34%.
`O=C(CCCN1C(=O)/C(=C/c2cccs2)SC1=S)Nc1ccc(O)c(C(=O)O)c1` gave BAZ2B inh inconclusive and G9a block 45µM*.
`Nc1nc2c(s1)CCc1ccccc1-2` gave BAZ2B inh inconclusive, PLK1 PBD block inconclusive, HP1b binding inh -31%, PI5P4Ka inh -7, G9a block 10µM* and JMJD2A Tudor inconclusive.
Cc1cc(C)cc(C(=O)NC(=S)Nc2ccc(Cc3ccncc3)cc2)c1 was read as BAZ2B inh inconclusive, PLK1 PBD block -19%, HP1b binding inh inconclusive, PI5P4Ka inh -6, G9a block 22µM* and JMJD2A Tudor inconclusive.
`Nc1c(C(=O)Nc2ccccc2)sc2nc3c(c(-c4ccco4)c12)CCC3` gave BAZ2B inh 5%, PLK1 PBD block 3µM*, HP1b binding inh inconclusive, PI5P4Ka inh inconclusive, G9a block inconclusive and JMJD2A Tudor inconclusive.
